VACV mCherry inh: vaccinia inhibition (mCherry reporter) | Vaccinia virus mCherry reporter infection, fluorescence | Potency, µM (top dose mostly 36.5 µM), inactives show at the highest dose activity change, negative = inhibition, actives largely listed as inhibitors | actives 0.63% (n = 310,000); calls by dose curve; tested in A549 cells; also: nearly all actives have a fitted effect of over 35% in size
FBPA Giardia inh: inhibitors of Giardia lamblia fructose-1,6-bisphosphate aldolase; actives 0.71% (n = 290,000); Potency, µM (titrated, usually from 59.6 µM), inactives show top-dose activity, negative = inhibition, hits mostly inhibitors; purified Giardia FBPA; active = well fitted inhibition curve with a large enough effect; inconclusive = small, poorly fitted or top-dose-only effect, or effect the other way; also: nearly all actives have a fitted effect of over 55% in size
Target sequence (A8B2U2 whole entry, looked up): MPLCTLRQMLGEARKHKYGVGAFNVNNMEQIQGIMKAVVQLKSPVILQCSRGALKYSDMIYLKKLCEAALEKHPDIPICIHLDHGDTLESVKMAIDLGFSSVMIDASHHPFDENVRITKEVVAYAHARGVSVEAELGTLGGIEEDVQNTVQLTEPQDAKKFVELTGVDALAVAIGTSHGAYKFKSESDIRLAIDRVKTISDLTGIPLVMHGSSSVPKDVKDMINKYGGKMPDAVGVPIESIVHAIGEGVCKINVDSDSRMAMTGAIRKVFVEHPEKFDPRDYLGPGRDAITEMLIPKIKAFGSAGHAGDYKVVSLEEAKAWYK
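40 nM FBPA preincubated 10 min at RT with compound (up to 57.5 uM final), then substrate plus GAPDH/TPI/NAD/arsenate coupling and diaphorase/resazurin added. Fluorescence read after 20 min at RT, 525/598 nm.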
VACV Venus inh: vaccinia inhibition (Venus reporter) | Vaccinia virus Venus reporter expression, fluorescence | Potency, µM (series often up to 36.5 µM), for inactives: top-dose activity change, negative = inhibition, actives largely listed as inhibitors | actives 0.46% (n = 330,000); calls by dose curve; tested in A549 cells; also: nearly all actives have a fitted effect of over 30% in size
FMDV antiviral: blocks foot and mouth disease virus; Potency, µM (series often up to 57.9 µM), without a hit: at the highest dose activity change, negative = inhibition, hits mostly inhibitors; FMDV antiviral cell-based qHTS; AID 1159524; actives 1.2% (n = 410,000); calls by dose curve; tested in HEK293T cells; also: read-out not given here; nearly all actives have a fitted effect of over 45% in size
* marks the source's active call; other numbers are inactive results; i = inactive; ? = inconclusive; / = not tested or not shown; [ ] = remark or other dose. An excerpt weighted towards active compounds, which were near 2.2% of everything screened. % is scaled to controls: 0 for no effect and ±100 for the full control effect; potency is read from the fitted curve at half-maximal effect.

SMILES	VACV mCherry inh	FBPA Giardia inh	VACV Venus inh	FMDV antiviral
Cc1ncc2c(c1CNC(=O)c1ccc3c(c1)OCO3)CCN(C(=O)c1cn3ccccc3n1)C2	-10%	/	5%	-1%
COCCCNC(=O)c1ccc2c(c1)N(Cc1ccccc1)C(=O)c1ccccc1S2	-10%	/	-5%	-12%
C=C1C(=O)OC2CC3(C)OC3CCC(C)=CC(OC(C)=O)C12 (configuration not stated)	-19%	/	?	35µM*
COCC(=O)Nc1cc(Cl)ccc1C	-11%	-3%	0%	-18%
COC(=O)c1ccc2c(c1)C(C)(C)C(/C=C/c1ccccc1O)=[N+]2C	/	?	/	7.9µM*
OCCCNCc1cc2cc3c(cc2nc1N1CCN(c2cccc(Cl)c2)CC1)OCO3	-13%	/	-7%	1%
Cc1ncc2c(c1CNC(=O)c1cncs1)CCN(C(=O)c1ccsc1)C2	-14%	/	-9%	-14%
COc1ccc(-c2ccnc(-n3ncc(C(=O)NCc4cccnc4)c3C3CC3)n2)cc1F	-27%	/	-9%	?
CNc1ncnc2c1ncn2[C@H]1C[C@H](O)[C@@H](CO)O1	-4%	/	4%	3%
Cc1ccccc1C(=O)Nc1ccc(C(=O)OCc2cc(=O)n3nc(C4CC4)sc3n2)cc1	?	/	-24%	13µM*
O=S(=O)(c1ccc(Br)cc1)N1CCN(c2nc(-c3ccccc3)nc3ccccc23)CC1	-2%	/	-12%	/
CN1CCCN(C(=O)[C@@H]2C[C@@H](Sc3nc4ccccc4[nH]3)CN2Cc2ccc(OC(F)(F)F)cc2)CC1	-24%	/	-9%	-13%
Cc1nn2c(=O)cc(COC(=O)c3ccc(NC(=O)c4cccc(Br)c4)cc3)nc2s1	-7%	/	-26%	18µM*
COc1cc(CN2CCN(C(=O)c3cccc4ccccc34)CC2)cc(OC)c1OC	/	?	/	-13%
c1cn(-c2ncnc3ccc(-c4ccoc4)cc23)cn1	/	6%	/	28µM*
N#Cc1ccc(C23OCCN2CCn2c3c3ccccc3[n+]2[O-])cc1 (configuration not stated)	4µM*	/	-26%	1%
COc1ccc(/C=C/C(=O)c2ccc(C(=O)/C=C/c3ccc(OC)c(OC)c3)cc2)cc1OC	/	7%	/	?
CCN(CC)S(=O)(=O)c1ccc(NC(=O)CSc2nnc3c(n2)[nH]c2ccccc23)cc1	-13%	/	?	/
CC(=O)O[C@@H]1[C@@H](O)CN[C@@H]1Cc1ccccc1	/	2%	/	/
Cc1ccccc1-n1c(O)c(/C=C2/C(c3ccccc3)=Nc3ccccc32)c(=O)[nH]c1=O	?	-5%	-9%	22µM*
CCOc1ccc2[nH]c3c(N4CCc5ccccc5C4)ncnc3c2c1	3.5µM*	-14%	?	-51%
CCC(=O)Nc1cccc(C(=O)/C=C/c2cc(Br)ccc2OC)c1	?	1%	?	8.9µM*
O=C(Nc1cccc(Cl)c1)c1ccccc1	-14%	/	-14%	50%
COc1ccc(N2CCN(C(=O)CC(C)S(=O)(=O)c3ccc4c(c3)NC(=O)CO4)CC2)cc1 (configuration not stated)	?	/	-10%	?
O=C(NCC1Cc2cc(F)cc(-c3cccnc3)c2O1)c1cnn(-c2ccccc2)c1 (configuration not stated)	17%	/	17%	-2%
SMILES	VACV mCherry inh	FBPA Giardia inh	VACV Venus inh	FMDV antiviral
C=C(C(=O)c1ccccc1)C(C(=C)C(=O)c1ccccc1)c1ccc(OC)cc1	/	4%	/	28µM*
CN(Cc1cccc(-c2ccncc2)c1)C(=O)Oc1ccc([N+](=O)[O-])cc1	15%	/	-16%	22µM*
O=C1C(=O)c2cccnc2-c2ncccc21	6.3µM*	/	14µM*	4µM*
CCN(CC)C(=O)C1CCCN(c2ncnc3c2cnn3-c2cccc(C)c2)C1 (configuration not stated)	-14%[1.46 µM]	-1%	-26%	14µM*
C=C1C(=O)c2sccc2C(c2ccc(OC)c(OC)c2)C1COC(C)=O (configuration not stated)	5µM*	/	7.1µM*	13µM*
COc1cc(NC(=O)CSc2ccc(-c3ccccn3)nn2)cc(OC)c1	11µM*	/	?	0%
CCOc1ccc(CN(C)C(C)C(=O)Nc2ccc([N+](=O)[O-])cc2Cl)cc1OC (configuration not stated)	-8%	-1%	-13%	22µM*
Cc1cccc(N2C(=O)CC(Sc3nccc(C)n3)C2=O)c1 (configuration not stated)	i	7%	-10%	-10%
O=C(Cc1ccc(S(=O)(=O)N2CCOCC2)s1)Nc1nc2c(s1)CCCC2	/	16µM*	-3%	-20%
O=C(COc1cccc(NC(=O)c2cccc([N+](=O)[O-])c2)c1)c1ccc(Br)cc1	/	17%	?	20µM*
CS(=O)(=O)c1ncc(Cl)c(C(=O)Nc2ccc3ccccc3c2)n1	10µM*	4%	?	13µM*

Screening results as filed in PubChem BioAssay.
